{
  "source": "PubChem BioAssay (Tox21)",
  "note": "Active and inactive are the calls of the source. A call without a number means that no potency is given here. Calls come from the whole dose curve.",
  "data": [
    {"experiment": "G protein-coupled receptor (GPCR) small molecule agonists, calcium flux assay: HEK293 wild type cell line counter screen (AID 1920065)", "settings": "HEK293 WT calcium flux, fluorescence, agonist mode; series mostly up to 57.6 µM", "from_the_text": "U.S. Tox21 Program National Center for Advancing Translational Sciences [NCATS] Division of Preclinical Innovation [DPI] U.S. Environmental Protection Agency [EPA] National Institutes of Environmental Health Sciences [NIEHS] National Toxicology Program [NTP] U.S. Food and Drug Administration [FDA] Assay overview: The increased intracellular calcium release that occurred upon G protein-coupled receptor (GPCR) activation led to the frequent use of calcium flux assays to detect GPCR activation. For the purpose of studying and screening compounds that may activate GPCR, receptor-overexpressing models were typically generated using Hek293 wild-type (WT) cells. In order to eliminate the compounds that may have induced calcium release for non-specific activation, a counter-assay utilizing calcium flux on Hek293 WT cells was performed. The data were formulated in order to serve as a control for any calcium flux detection utilizing Hek293 cells with either GPCR overexpression or gene modification. The procurement of Hek293 WT cells from ATCC. Fluorescence intensity can be utilized to determine the activation of the compound in a calcium flux assay. As a counter control, this cell line was utilized to screen the Tox21 10K compound library.\nAssay Protocol Summary: Hek293 cells were dispensed at 1500cells/4uL/well in 1536-well black wall/clear bottom plates using a multidrop dispenser. After the assay plates were incubated at a 37 C/5% CO2 incubator for 18 hours, 4 uL of Calcium Dye Solution was added to each well. The plates were incubated at 37 C for 1 hour. For agonist mode, 23 nL of compounds dissolved in DMSO, positive control (ATP) or DMSO only was transferred to the assay plate by a pin tool station. The fluorescence intensity in the plates was measured using FDSS 7000EX kinetic plate reader with a filter set of Ex/Em=480/540 for 3 min at 1 sec intervals. Each test compound was measured at 15 concentrations and in triplicates.", "values": [
      {"molecule": "Cc1cccc([N+](=O)[O-])c1C", "Potency": "inactive"},
      {"molecule": "C[C@]12CC[C@@H]3c4ccc(O)cc4CC[C@H]3[C@@H]1CC[C@H]2O", "Potency": "inactive"},
      {"molecule": "Oc1c(Cl)cc(Cl)c(Cl)c1Cl", "Potency": "inactive"},
      {"molecule": "O=C1CCCC1", "Potency": "inactive"},
      {"molecule": "O=C(O)C1=NN(c2ccc(S(=O)(=O)O)cc2)C(=O)C1", "Potency": "inactive"},
      {"molecule": "O=NO", "Potency": "inactive"},
      {"molecule": "Cc1ccc(N)c(S(=O)(=O)O)c1", "Potency": "inactive"},
      {"molecule": "O=c1n(CC2CO2)c(=O)n(CC2CO2)c(=O)n1CC1CO1", "note": "(stereo not given)", "Potency": "inactive"},
      {"molecule": "O=C(O)C(=O)O", "Potency": "inactive"},
      {"molecule": "CC(O)(P(=O)(O)O)P(=O)(O)O", "Potency": "inactive"},
      {"molecule": "Cc1cc(Cc2ccc(N)c(C)c2)ccc1N", "Potency": "inactive"},
      {"molecule": "c1ccc2c(c1)[nH]c1ccccc12", "Potency": "inactive"},
      {"molecule": "CCO[Si](CCCN)(OCC)OCC", "Potency": "inactive"},
      {"molecule": "CC1(C)NC(=O)NC1=O", "Potency": "inactive"},
      {"molecule": "O=c1[nH]nnc2ccccc12", "Potency": "inactive"},
      {"molecule": "[Na+]", "Potency": "inactive"},
      {"molecule": "CCCCCCCCCCCCCC[N+](C)(C)Cc1ccccc1", "Potency": "inactive"},
      {"molecule": "COc1cc([C@@H]2c3cc4c(cc3[C@H](O)[C@H]3COC(=O)[C@H]23)OCO4)cc(OC)c1OC", "Potency": "inactive"},
      {"molecule": "C=CN1CCCC1=O", "Potency": "inactive"},
      {"molecule": "CNC[C@H](O)[C@@H](O)[C@H](O)[C@H](O)CO", "Potency": "inactive"},
      {"molecule": "O=c1[nH]cnc2c1ncn2[C@H]1CC[C@@H](CO)O1", "Potency": "inactive"},
      {"molecule": "CC(=O)OC[C@H]1O[C@@](COC(C)=O)(O[C@H]2O[C@H](COC(C)=O)[C@@H](OC(C)=O)[C@H](OC(C)=O)[C@H]2OC(C)=O)[C@@H](OC(C)=O)[C@@H]1OC(C)=O", "Potency": "inactive"},
      {"molecule": "CCc1cccc2c3c([nH]c12)C(CC)(CC(=O)O)OCC3", "note": "(stereo not given)", "Potency": "inactive"},
      {"molecule": "CC1=C(C)S(=O)(=O)CCS1(=O)=O", "Potency": "inactive"},
      {"molecule": "COCC(=O)O", "Potency": "inactive"},
      {"molecule": "NC(=O)N/N=C/c1ccc([N+](=O)[O-])o1", "Potency": "inactive"},
      {"molecule": "CC(C)(Oc1ccc(Cl)cc1)C(=O)O", "Potency": "inactive"},
      {"molecule": "C[C@]12CC[C@@H]3c4ccc(O)cc4C[C@@H](CCCCCCCCCS(=O)CCCC(F)(F)C(F)(F)F)[C@H]3[C@@H]1CC[C@@H]2O", "note": "(stereo not given in full)", "Potency": "inactive"},
      {"molecule": "CC(C)NCC(O)c1ccc(O)c(O)c1", "note": "(stereo not given)", "Potency": "inactive"},
      {"molecule": "O=C(c1ccccc1)C(O)c1ccccc1", "note": "(stereo not given)", "Potency": "inactive"},
      {"molecule": "Nc1ccc(O)c(C(=O)O)c1", "Potency": "inactive"},
      {"molecule": "CC(=O)Nc1c(I)c(NC(C)=O)c(I)c(C(=O)O)c1I", "Potency": "inactive"},
      {"molecule": "Cc1ccc(C(=O)O)o1", "Potency": "inactive"},
      {"molecule": "CCC(Cc1c(I)cc(I)c(N)c1I)C(=O)O", "note": "(stereo not given)", "Potency": "inactive"},
      {"molecule": "Cc1nnc(NS(=O)(=O)c2ccc(N)cc2)s1", "Potency": "inactive"},
      {"molecule": "C1CNCCN1", "Potency": "inactive"},
      {"molecule": "COCCCN", "Potency": "inactive"},
      {"molecule": "O=C(OCCOCCOC(=O)c1ccccc1)c1ccccc1", "Potency": "inactive"},
      {"molecule": "C=Cc1ccc(C)cc1", "Potency": "inactive"},
      {"molecule": "CC(=O)c1ccccc1", "Potency": "inactive"}
    ]}
  ]
}
